An excerpt weighted towards active compounds, which were near 3.1% of everything screened.
PLK1 PBD inh – PLK1 (human) polo-box domain binding inhibition; P53350; Potency, µM, without a hit: max response, negative = inhibition, most hits filed as inhibitors; hit rate 2.8% among 360,000; Plk1 PBD binding of FITC phosphopeptide, fluorescence polarization; note: series mostly up to about 57 µM; % is set by controls: 0 for no effect and ±100 for the full control effect; nearly all actives have a fitted effect of over 65% in size
Target sequence (P53350 whole entry, looked up, the tested form may be a part): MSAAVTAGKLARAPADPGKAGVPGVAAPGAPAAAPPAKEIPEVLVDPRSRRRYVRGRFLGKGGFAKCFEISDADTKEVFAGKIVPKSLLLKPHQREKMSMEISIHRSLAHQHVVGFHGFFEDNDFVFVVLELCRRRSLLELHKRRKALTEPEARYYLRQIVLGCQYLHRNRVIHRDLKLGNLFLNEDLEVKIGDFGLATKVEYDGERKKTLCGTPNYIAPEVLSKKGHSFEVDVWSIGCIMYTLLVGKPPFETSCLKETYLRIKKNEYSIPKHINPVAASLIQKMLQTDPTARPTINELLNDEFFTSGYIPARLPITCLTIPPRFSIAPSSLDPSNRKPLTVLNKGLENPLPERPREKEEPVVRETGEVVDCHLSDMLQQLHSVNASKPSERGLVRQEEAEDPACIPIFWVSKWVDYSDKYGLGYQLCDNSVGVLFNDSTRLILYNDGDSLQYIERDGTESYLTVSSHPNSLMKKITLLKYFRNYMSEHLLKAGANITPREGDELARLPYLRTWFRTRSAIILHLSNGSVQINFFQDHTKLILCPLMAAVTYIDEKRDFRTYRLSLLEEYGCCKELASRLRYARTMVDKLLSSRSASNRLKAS
TDP1 inh – inhibitors of human tyrosyl-DNA phosphodiesterase TDP1; recombinant TDP1, AlphaScreen DNA substrate cleavage; AID 485290; Q9NUW8; hit rate 0.28% among 350,000; Potency, µM (top dose mostly 130 µM), for inactives: at the highest dose activity change, negative = inhibition, actives largely listed as inhibitors; note: % is set by controls: 0 for no effect and ±100 for the full control effect; nearly all actives have a fitted effect of over 40% in size
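Enzyme-compound mixtures sat 15 min at room temperature, followed by a 5 min reaction with 15 nM final substrate and 10 min with AlphaScreen beads. Recombinant human Tdp1 was used at 1 nM final.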
VDR inh – vitamin D3 receptor (human) inhibition; hit rate 0.93% among 400,000; P11473; VDR-SRC2-3 peptide fluorescence polarization, 2 h; Potency, µM, inactives show max response, negative = inhibition, most hits filed as inhibitors; note: % is set by controls: 0 for no effect and ±100 for the full control effect
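Measured by FP: displacement of SRC2-3 coactivator peptide from VDR by library compounds, following a two-hour ambient incubation.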
Tb PFK block – inhibitors of T. brucei phosphofructokinase; O15648; T. brucei PFK, ADP-Glo luminescence; Potency, µM (titrated, usually from 57.5 µM), without a hit: top-dose activity, negative = inhibition, actives largely listed as inhibitors; hit rate 0.17% among 330,000; AID 485367;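 note: 0% = uninhibited 1x PFK enzyme wells and -100% = no-enzyme wells; nearly all actives have a fitted effect of over 60% in size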
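ADP-Glo luminescence quantified ADP after 45 min at room temperature, with 1.25 nM T. brucei PFK, 0.1 mM ATP and 0.5 mM fructose-6-phosphate in pH 8.0 TEA buffer. qHTS titrations up to 57 µM; curves classified by quality.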
ASM inhibitor – blocks human secretory acid sphingomyelinase; P17405; placental ASM, HMU-PC fluorogenic substrate, 60 min; Potency, µM (doses to about 57.5 µM), for inactives: at the highest dose activity change, negative = inhibition, most hits filed as inhibitors; hit rate 0.006% among 340,000
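Steps: dispense placental human ASM, pin compound, wait 10 min at room temperature, add HMU-PC0 substrate at 9 uM final, incubate 60 min at 37 °C, add stop solution raising pH to 10, read fluorescence.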
Pin1 inhibitor – inhibitors of human Pin1; Q13526; Pin1 FP peptide displacement, HiFluor488, 10 min; Potency, µM (highest dose often 115 µM), for inactives: at the top dose activity, negative = inhibition, hits mostly inhibitors; hit rate 0.009% among 390,000; active = well fitted inhibition curve with a large enough effect in the polarisation, with a control signal flat, not every such curve was filed as active; inconclusive = small, poorly fitted or top-dose-only effect, or effect the other way, or a change in a side signal; inactive = no such curve, though single readings can be large or run the other way; the % refers to the polarisation; note: % is set by controls: 0 for no effect and ±100 for the full control effect
Target sequence (Q13526 whole entry, looked up): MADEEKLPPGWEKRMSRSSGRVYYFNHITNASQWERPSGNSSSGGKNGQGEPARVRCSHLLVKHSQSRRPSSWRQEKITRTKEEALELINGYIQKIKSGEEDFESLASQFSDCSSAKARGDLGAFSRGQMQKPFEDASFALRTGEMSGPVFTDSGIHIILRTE
* = called active by the depositor; ! = not active in a repeat; [ ] = dose if it differs, or a comment. Unless noted, calls come from the whole dose curve; as a rule, active = well fitted curve in the direction sought with a large enough effect; inconclusive = small, poorly fitted or top-dose-only effect, or another doubt; inactive = no such curve, though single readings can be large; an effect the other way counts as inactive or inconclusive. Potency is the fitted concentration of half-maximal effect.

Results for Cc1ccc(C)c(NC(=S)N2CCN(c3cccc(C(F)(F)F)c3)CC2)c1 ?
PLK1 PBD inh: -6.0%; TDP1 inh: 3.9%; VDR inh: 8.2%; Tb PFK block: -2.9%; ASM inhibitor: -2.4%; Pin1 inhibitor: -5.4%

What do the screens show for `CCn1nc([N+](=O)[O-])c(C(C#N)c2nc3cc(C(F)(F)F)ccc3s2)c(Cl)c1=O` (stereo not drawn)?
PLK1 PBD inh: 23.8µM*; TDP1 inh: 12.4%; VDR inh: inconclusive; Tb PFK block: -8.2%; ASM inhibitor: -10.6%; Pin1 inhibitor: inconclusive

Results for O=C(O)c1cccc(NC(=S)NC(=O)c2ccc3ccccc3c2)c1 ?
PLK1 PBD inh: -17.7%; TDP1 inh: 7.0%; VDR inh: -7.4%; Tb PFK block: 8.6%; ASM inhibitor: -1.1%; Pin1 inhibitor: -7.2%

Results for COc1ccc(C2C=C(c3ccc(C)cc3)Nc3ncnn32)cc1 (stereo not drawn) ?
PLK1 PBD inh: -0.1%; TDP1 inh: 10.0%; VDR inh: -4.9%; Tb PFK block: -0.6%; ASM inhibitor: 215.9%; Pin1 inhibitor: -6.2%

How did CCCCC(=O)NNC(=S)NC(=O)c1ccc([N+](=O)[O-])cc1 do in these assays?
PLK1 PBD inh: 23.8µM*; TDP1 inh: 3.8%; VDR inh: inconclusive; Tb PFK block: -13.3%; ASM inhibitor: -3.9%; Pin1 inhibitor: -3.6%

How did O=C(O)c1cc([N+](=O)[O-])c(Sc2nc3ccccc3[nH]2)c([N+](=O)[O-])c1 do in these assays?
PLK1 PBD inh: 21.2µM*; VDR inh: inconclusive; Tb PFK block: -3.0%; ASM inhibitor: 1.0%; Pin1 inhibitor: -10.6%

How did Cc1ccc(NC(=O)c2ccc3c(c2)NC(=O)c2ccccc2S3)cc1 do in these assays?
TDP1 inh: -2.0%; VDR inh: -0.3%; Pin1 inhibitor: 0.1%

What do the screens show for `CCOc1ccc(CC(=O)Nc2sc(Cc3ccccc3)cc2C(N)=O)cc1OCC`?
PLK1 PBD inh: 16.8µM*; TDP1 inh: 0.0%; VDR inh: inconclusive; Tb PFK block: -8.1%; ASM inhibitor: 0.6%; Pin1 inhibitor: 8.2%

What do the screens show for `CN(C)c1nc(C(=O)NN)nc(N(C)C)n1`?
PLK1 PBD inh: -8.5%; TDP1 inh: 8.8%; VDR inh: 16.1%; Tb PFK block: 0.0%; ASM inhibitor: 2.3%; Pin1 inhibitor: 2.7%

Results for CCOC(=O)c1cc(C)[nH]c(=S)c1C#N ?
PLK1 PBD inh: 26.7µM*; TDP1 inh: 7.3%; VDR inh: -2.6%; Tb PFK block: -7.4%; ASM inhibitor: -3.2%; Pin1 inhibitor: -3.0%

Results for CCCC[C@@H]1C=C(C(=O)O)[C@H](c2ccc(Cl)c(Cl)c2)N1S(=O)(=O)c1ccc(C)cc1 ?
PLK1 PBD inh: 29.9µM*; TDP1 inh: 2.6%; VDR inh: inconclusive; Tb PFK block: -10.2%; ASM inhibitor: 13.2%

How did CC(=O)N1CCc2cc(S(=O)(=O)N3CCN(S(=O)(=O)c4c(F)cccc4F)CC3)ccc21 do in these assays?
Pin1 inhibitor: 0.0%

What do the screens show for `COc1ccc(C)cc1NC(=O)C(OC(=O)CNC(=O)c1ccc(Br)cc1)c1ccccc1` (stereo not drawn)?
PLK1 PBD inh: 0.3%; TDP1 inh: 5.6%; VDR inh: -2.4%; Tb PFK block: 0.8%; ASM inhibitor: -3.7%; Pin1 inhibitor: 12.3%

Results for CN(C)c1cccc(-c2nnc(N3CCC(C(N)=O)CC3)s2)c1 ?
Pin1 inhibitor: 5.2%

What do the screens show for `O=S(=O)(NCCc1cn(S(=O)(=O)c2ccccc2)c2ccccc12)c1ccccc1`?
TDP1 inh: -10.6%; VDR inh: 1.3%; Pin1 inhibitor: 4.0%

What do the screens show for `O=c1[nH]c(SCc2ccccc2)ncc1S(=O)(=O)c1ccccc1`?
VDR inh: 8.8%; Pin1 inhibitor: 13.4%

Results for COc1ccccc1NC(=O)CCc1nc2ccccc2s1 ?
PLK1 PBD inh: 21.2µM*; TDP1 inh: -2.6%; VDR inh: inconclusive; Tb PFK block: 5.5%; ASM inhibitor: -2.8%; Pin1 inhibitor: -3.0%

Results for O/N=C/c1cc(Br)ccc1OCc1ccccc1F ?
PLK1 PBD inh: -17.6%; VDR inh: -21.7%; ASM inhibitor: -6.6%; Pin1 inhibitor: 1.0%

How did Cc1cc(C)cc(NS(=O)(=O)c2ccc3c(c2)C(C)(C)C(=O)N3C)c1 do in these assays?
PLK1 PBD inh: 26.7µM*; VDR inh: -21.3%; Tb PFK block: -1.4%; ASM inhibitor: -0.4%; Pin1 inhibitor: -0.6%

How did CC1(c2ccccc2)CC(C)(C)N2C(=O)C3(C(C#N)=C(N)Oc4cc(O)ccc43)c3cccc1c32 (stereo not drawn) do in these assays?
PLK1 PBD inh: -0.5%; TDP1 inh: 9.6%; VDR inh: -10.3%; Tb PFK block: 0.6%; ASM inhibitor: -23.0%; Pin1 inhibitor: 10.5%

What do the screens show for `C[C@@H](C(=O)Nc1nc(-c2ccccn2)cs1)N1C(=O)C2CCCCC2C1=O` (stereo partly drawn)?
PLK1 PBD inh: 16.8µM*; TDP1 inh: -7.9%; VDR inh: inconclusive; Tb PFK block: -5.4%; ASM inhibitor: 0.0%; Pin1 inhibitor: inconclusive

Results for CCOC(=O)CSc1nnc([C@H](Cc2ccccc2)NC(=O)OC(C)(C)C)o1 ?
PLK1 PBD inh: 2.5%; TDP1 inh: 4.8%; VDR inh: 9.4%; Tb PFK block: -0.5%; ASM inhibitor: 2.1%; Pin1 inhibitor: 7.6%

Results for COc1ccc(/C=N/OCC(=O)Nc2nc3ccccc3s2)cc1OC ?
PLK1 PBD inh: 16.8µM*; TDP1 inh: 0.6%; VDR inh: inconclusive; Tb PFK block: -12.2%; ASM inhibitor: -2.5%; Pin1 inhibitor: 0.6%

What do the screens show for `CC(=O)c1ccc(NC(=O)CSc2cn(CC(=O)N3CCCCCC3)c3ccccc23)cc1`?
TDP1 inh: 5.1%; VDR inh: 6.8%; Pin1 inhibitor: 2.8%

What do the screens show for `CC1=NN(c2ccccc2)C(=O)/C1=C/C=C/c1ccccc1`?
PLK1 PBD inh: inconclusive; TDP1 inh: 13.3%; VDR inh: inconclusive; Tb PFK block: -5.2%; ASM inhibitor: -22.4%; Pin1 inhibitor: 5.7%

What do the screens show for `CC(=O)c1cccc(N2C(=NC(=O)COc3ccccc3)SC3CS(=O)(=O)CC32)c1` (stereo not drawn)?
PLK1 PBD inh: 23.8µM*; TDP1 inh: 3.2%; VDR inh: inconclusive; Tb PFK block: -1.7%; ASM inhibitor: 4.8%; Pin1 inhibitor: 0.9%

What do the screens show for `Cc1ccc(CCNC(=O)c2ccc3c(c2)N(Cc2ccccc2F)C(=O)c2ccccc2S3=O)cc1` (stereo not drawn)?
TDP1 inh: 2.3%; VDR inh: -14.7%; Pin1 inhibitor: 38.8%

Results for O=C(CCl)NC1CCCc2ccccc21 (stereo not drawn) ?
PLK1 PBD inh: 26.7µM*; TDP1 inh: 6.0%; VDR inh: 3.4%; Tb PFK block: 0.6%; ASM inhibitor: 1.6%; Pin1 inhibitor: -7.3%

What do the screens show for `COc1ccc(CNC(=O)CN(c2ccccc2)S(=O)(=O)N(C)C)cc1`?
PLK1 PBD inh: -8.8%; TDP1 inh: -1.1%; VDR inh: 89.1µM*!; Tb PFK block: -0.9%; ASM inhibitor: 2.1%; Pin1 inhibitor: -3.9%

What do the screens show for `CCN1CCc2nc3sc(C(=O)c4ccccc4)c(N)c3cc2C1`?
TDP1 inh: 4.6%; VDR inh: 10.4%; Pin1 inhibitor: inconclusive

What do the screens show for `CC(C)C[C@H](NC(=O)[C@H](CO)NC(=O)[C@H](C)NC(=O)[C@H](CCCN=C(N)N)NC(=O)[C@H](CCCN=C(N)N)NC(=O)[C@@H](N)CC(C)C)C(=O)NCC(=O)O`?
TDP1 inh: 6.2%; VDR inh: 7.1%

What do the screens show for `N#Cc1c(NC(=O)c2cnn3cccnc23)sc2c1CCCC2`?
PLK1 PBD inh: 23.8µM*; TDP1 inh: 0.0%; VDR inh: 3.5%; Tb PFK block: -8.7%; ASM inhibitor: -1.8%; Pin1 inhibitor: -3.0%

What do the screens show for `Cc1cccc(N2CCN(C(=O)CCS(=O)(=O)c3ccc4c(c3)NC(=O)CO4)CC2)c1C`?
PLK1 PBD inh: 11.9µM*; TDP1 inh: 1.3%; VDR inh: inconclusive; Tb PFK block: 1.0%; ASM inhibitor: -2.0%; Pin1 inhibitor: 2.0%

How did CC(C)CNC(=O)N1c2ccccc2Sc2ccccc21 do in these assays?
PLK1 PBD inh: -3.2%; TDP1 inh: 4.7%; VDR inh: 6.5%; Tb PFK block: 1.7%; ASM inhibitor: -2.5%; Pin1 inhibitor: -5.8%

What do the screens show for `COc1cc(/C=C2\C(=O)N(c3ccc(NC(C)=O)cc3)N=C2c2ccccc2)ccc1O`?
PLK1 PBD inh: 23.8µM*; TDP1 inh: 8.2%; VDR inh: inconclusive; Tb PFK block: 1.4%; ASM inhibitor: inconclusive; Pin1 inhibitor: -6.8%

What do the screens show for `CN(c1ccc(C(=O)NCc2ccc3c(c2)OCO3)cc1)S(=O)(=O)c1ccccc1`?
PLK1 PBD inh: -13.5%; TDP1 inh: 2.5%; VDR inh: 9.4%; Tb PFK block: 2.8%; ASM inhibitor: 2.4%; Pin1 inhibitor: 19.7%
